The record followed here is PubChem BioAssay AID540308 (The Scripps Research Institute Molecular Screening Center, 2011).

Structures are written as SMILES. Screen size: about 360,000 compounds; about 3,500 (0.97%) were called active. Shown is part of a subset that was picked to be rich in actives. A number with no mark means an inactive call.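 Rule for the calls: active = activation above a per-plate cutoff, the mean activation of sample wells on that plate plus 3 SD (cut at about 8% in these data); inactive = the rest.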

Chain of Melanocortin receptor 4 (Homo sapiens) (P32245 whole entry, looked up): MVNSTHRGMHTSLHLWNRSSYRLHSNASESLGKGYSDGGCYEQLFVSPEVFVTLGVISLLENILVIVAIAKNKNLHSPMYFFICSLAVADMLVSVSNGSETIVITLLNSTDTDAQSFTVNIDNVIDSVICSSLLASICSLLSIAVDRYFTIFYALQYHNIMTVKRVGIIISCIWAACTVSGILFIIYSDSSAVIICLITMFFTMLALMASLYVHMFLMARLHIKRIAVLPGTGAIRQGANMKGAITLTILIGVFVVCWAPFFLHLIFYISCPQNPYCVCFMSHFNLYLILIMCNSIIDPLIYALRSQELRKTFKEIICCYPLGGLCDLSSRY

The assay addresses Melanocortin receptor 4 (Homo sapiens) (UniProt P32245). Kind of assay: MC4R agonists recruiting beta-arrestin, primary screen, cell-based, luminescence, agonist arm of biased-ligand search (AID 540308). As to conditions: U2OS MC4R beta-arrestin complementation, at 8.9 µM, stronger effect = higher value, percent of melanotan II response, DMSO zero.
Turning to `N#CC(=C1CCCC1)c1nc(-c2ccc(Cl)cc2)cs1`, the activation is -1.29%.

Turning to `CCOC(=O)N(C)c1c(CC)nc2c(OCc3ccccc3C(=O)OC)cccn12`, the activation was -1.73%.

As for `CCc1nc2ccc(C(=O)N3CCN(S(=O)(=O)CC)CC3)cn2c1N(C=O)CCC(C)C`, the activation was -1.41%.

In the case of `O=C(Nc1ccc(Cl)cc1)C1Cc2c(-c3ccc4c(c3)OCO4)ccnc2O1` (configuration not stated), the activation was 1.36%.

For the molecule `CCSc1nc2sc3c(c2c(=O)[nH]1)CC(C)(C)OC3`, the activation is -0.6%.

As for `CN(C)CCCN(C(=O)c1ccc(S(=O)(=O)N2CCCCCC2)cc1)c1nc2ccc(Br)cc2s1`, the activation was 9.74% (active).

As to `CSc1ccc(/C=N/NC(=O)c2cccc(Cl)c2)cc1`, the activation is 1.13%.

In the case of `COc1cccc(C(NC(C)=O)c2nc(-c3cnc4ccccc4c3)cs2)c1` (configuration not stated), the activation was -2.35%.

On to `Oc1cccc2cc(-c3ccncc3)cnc12`, for which the activation is -1.87%.

Regarding `C/C(=N\NC(=O)COc1c(C)cccc1C)c1cccs1`, the activation is 12.1% (active).

`COc1ccc(Nc2cc(=O)oc3ccccc23)cc1`: the activation was -0.49%.

For `CC(C)Nc1ncnc2c1nnn2Cc1ccccc1`, the activation was -0.12%.

In the case of `COc1cc(F)ccc1-c1cc(C(=O)NCC2CCCCC2)[nH]n1`, the activation is 1.24%.

For `O=C(NCc1ccc(F)cc1)c1cc(C2CCCCN2C(=O)c2ccccn2)on1` (configuration not stated), the activation is 1.1%.

For the molecule `COc1ccc(Cl)cc1-c1cc(C(=O)Nc2cc(OC)c(OC)c(OC)c2)[nH]n1`, the activation was 3.58%.

As to `CCCc1cc(C(=O)Nc2ccc(Cl)cn2)cs1`, the activation was 3.75%.

Regarding `Clc1ccccc1Nc1nc(NCc2cccs2)nc2ccsc12`, the activation was 15.7% (active).

Consider `CC[C@]1(C(=O)OC)[C@H]2C(=O)N(Cc3ccccc3)C(=O)[C@H]2[C@H]2CN=C(SCc3ccccc3)N21`, for which the activation is -0.47%.

For `CC1(Cc2ccccc2C#N)C(=O)Nc2ccc(-c3ccc4[nH]ccc4c3)cc21` (configuration not stated), the activation is -2.44%.

Consider `CCN1CCN(CCNC(=O)c2ccc3c(c2)NC(=O)/C(=C\c2cccc(Cl)c2)S3)CC1`, for which the activation was -0.09%.

As for `COc1cc(OC)c(C(=O)OCC(=O)N2CC(=O)Nc3ccccc32)cc1OC`, the activation is -2.02%.

As to `CCc1nc2c(OCc3cccc(OC)c3)cccn2c1N(C)C(=O)C(C)C`, the activation is 1.4%.

Regarding `COC(=O)c1ccc(Sc2ccc(F)cc2)c(N)c1`, the activation was -1.17%.

For the molecule `Cc1ccccc1-c1nc(NC(C)C)nc2cc(-c3ccccc3)sc12`, the activation is -0.61%.

With `COc1c(Cl)cc(C(=O)Nc2ccc(Cl)cn2)cc1Cl`, the activation was 10.6% (active).

Turning to `O=C(N/N=C/c1ccc(OC(=O)c2ccccc2Cl)cc1)c1ccc(O)cc1`, the activation is 13.4% (active).

As for `CC(=O)N1CCN(C(=O)c2cc(-c3ccc(C)o3)nc3ccccc23)CC1`, the activation was -2.54%.

For `Cc1ccccc1-c1csc(C(O)c2cccc(Cl)c2)n1` (configuration not stated), the activation was -1.62%.

Take `COc1cccc(NC(=S)NC(=O)c2c(Cl)c(C)nn2C)c1`: the activation is 16.6% (active).

Regarding `CCc1nc2ccc(C(=O)N(C)Cc3ccco3)cn2c1N(C)C(=O)Cc1ccccc1`, the activation is -1.99%.

On to `O=C(Nc1cccn(Cc2ccccc2Cl)c1=O)NC1CCCCC1`, for which the activation was -3.02%.

With `O=[N+]([O-])c1cccc(C=NN=Cc2ccccc2O)c1`, the activation is 9.24% (active).

Regarding `CC(=O)c1ccc(Nc2nc(C(N)c3ccccc3Cl)cs2)cc1` (configuration not stated), the activation is -0.98%.

Turning to `CCNC(=O)C1(C)CCN(Cc2ccc(C(=O)OCC)o2)C1` (configuration not stated), the activation is -1.16%.

For the molecule `COc1c(C)cc(C(O)c2ncc(-c3cccc(C(F)(F)F)c3)[nH]2)cc1C` (configuration not stated), the activation is 2.23%.

Turning to `CN(C)CCNC(=O)c1cccc(-c2cnc3c(NC=O)cc(-c4cccc(C(F)(F)F)c4)cn23)c1`, the activation is 13.3% (active).

On to `CCCCN(C=O)c1c(CC)nc2c(OCCC3CCCCC3)cccn12`, for which the activation is -0.53%.

Turning to `Cc1cc(O)ccc1-c1cc(C(=O)NCc2cc(C(F)(F)F)cc(C(F)(F)F)c2)[nH]n1`, the activation was 2.75%.

With `CCCOc1ccc(F)cc1-c1cc(C(=O)NCc2ccc(F)cc2)[nH]n1`, the activation is 0.57%.

For the molecule `CCCOc1ccc(F)cc1-c1cc(C(=O)Nc2ccc(F)cc2)[nH]n1`, the activation is 0.53%.

Regarding `CCNC(=O)C1(C)CCCN(C(=O)c2c(C)noc2C)C1` (configuration not stated), the activation was 0.77%.

On to `Nc1cccc(-c2cncc(N3CCN(Cc4ccccn4)CC3)n2)c1`, for which the activation was -0.96%.

For the molecule `Cc1ccc(C)c(N2CCN(S(=O)(=O)c3ccc4c(c3)oc(=O)n4C)CC2)c1`, the activation is -1.63%.

For `CCOCc1nnc(NC(=O)CSc2ccc(C)cc2)s1`, the activation is -1.16%.

Regarding `CCCCN1CC(C)(C)[C@H](CC(=O)Nc2ccc(Br)cc2)C1=O`, the activation is 14.2% (active).

`CC(OC(=O)c1cccc(S(=O)(=O)N2CCOCC2)c1)C(=O)NCC1CCCCC1` (configuration not stated): the activation was 0.27%.

`Cc1ccccc1NC(=O)c1ccc(COc2ccc3c(C)cc(=O)oc3c2)cc1`: the activation was 19.5% (active).

For the molecule `CC(C(=O)Nc1ccc(O)c(C(=O)O)c1)N1C(=O)/C(=C/c2cccs2)SC1=S` (configuration not stated), the activation is -1.84%.

With `O=C(O)c1ccc(/C=N/NC(=S)NCc2ccccc2)cc1`, the activation is 0.6%.

As for `N#C/C(=C\c1cccnc1)C(=O)Nc1ccc(SC(F)F)cc1`, the activation is -1.77%.

`COc1cc(C(O)c2nc(-c3cccc(C(=O)O)c3)cs2)ccc1F` (configuration not stated): the activation was -1.9%.

Regarding `COc1ccc(C)c(Cn2c(-c3nonc3N)nc3ccccc32)c1`, the activation was 12.1% (active).
